Values without a mark were called inactive. Inconclusive results are not listed. Active and inactive are the calls of the source. The call rests on the fitted dose curve; in most records, active means well fitted curve in the direction sought with a large enough effect; inconclusive means small, poorly fitted or top-dose-only effect, or another doubt; inactive means no such curve, though single readings can be large; an effect the other way counts as inactive or inconclusive.
target: Cytochrome P450 2D6 (Homo sapiens) (UniProt P10635); test: qHTS for inhibitors of CYP2D6 against the NCATS DSHEA and TCM libraries (AID 1919972); conditions: CYP2D6 enzymatic inhibition, luminescence qHTS; series mostly up to 34.1 µM; activity change, negative = inhibition: at the top concentration; further: potency means the concentration at half of the fitted maximal effect; on activity change, negative = inhibition: on the % scale 0 is the no-effect control and ±100 the full control effect
Sequence (P10635 whole entry, looked up): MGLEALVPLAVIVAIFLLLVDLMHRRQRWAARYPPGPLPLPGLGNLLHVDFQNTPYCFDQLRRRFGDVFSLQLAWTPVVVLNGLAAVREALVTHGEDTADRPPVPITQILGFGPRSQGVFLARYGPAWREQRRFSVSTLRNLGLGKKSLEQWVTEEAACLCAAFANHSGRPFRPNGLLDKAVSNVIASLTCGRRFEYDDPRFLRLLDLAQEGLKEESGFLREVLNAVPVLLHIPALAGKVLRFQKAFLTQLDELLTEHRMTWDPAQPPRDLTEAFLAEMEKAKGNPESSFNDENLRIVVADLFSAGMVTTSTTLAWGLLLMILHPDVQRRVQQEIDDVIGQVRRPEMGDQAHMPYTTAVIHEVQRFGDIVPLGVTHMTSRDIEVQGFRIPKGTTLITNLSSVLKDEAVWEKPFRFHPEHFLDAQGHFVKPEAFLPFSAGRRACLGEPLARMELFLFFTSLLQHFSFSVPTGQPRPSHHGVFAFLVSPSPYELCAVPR
Procedure, shortened: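 Steps: enzyme plus luciferin substrate dispensed; test substances pinned; 15 min RT; 1x NADPH regenerating solution added, 30–45 min RT protected from light; detection reagent, 30 min RT; luminescence measured. Minus-enzyme wells as background.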

Compound | activity change, negative = inhibition | Potency
C=C(C)[C@H]1CC=C(C)C(=O)C1 | 2.99% | –
O=c1cc(-c2ccc(O)cc2)oc2cc(O[C@H]3OC(CO)C(O)C(O)C3O)cc(O)c12 (some centres undefined) | 1.12% | –
COC(=O)C1=CO[C@@H](C)[C@H]2CN3CCc4c([nH]c5ccccc45)[C@@H]3C[C@H]12 | – | 0.0398 µM (active)
O=C(/C=C/c1ccc(O)c(O)c1)OC(Cc1ccc(O)c(O)c1)C(=O)O (centres undefined) | -3.46% | –
C=C[C@](C)(O)CCC=C(C)C | -11.7% | –
NC(Cc1c[nH]c2ccccc12)C(=O)O (centres undefined) | -25.3% | –
O=c1ccc2ccc(O)cc2o1 | -16.9% | –
COc1ccc2ccc(=O)oc2c1 | 0.287% [at 58.3 µM] | –

target: Cytochrome P450 2C9 (Homo sapiens) (UniProt P11712); test: qHTS for inhibitors of CYP2C9 against the NCATS DSHEA and TCM libraries (AID 1919973); conditions: recombinant CYP2C9 enzyme activity, luminescence; series mostly up to 58.3 µM; activity change, negative = inhibition: at the top concentration; further: potency means the concentration at half of the fitted maximal effect;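 on activity change, negative = inhibition: luminogenic pro-luciferin CYP2C9 substrate turned into luciferin with NADPH regeneration; on the % scale 0 is the no-effect control and ±100 the full control effect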
Sequence (P11712 whole entry, looked up): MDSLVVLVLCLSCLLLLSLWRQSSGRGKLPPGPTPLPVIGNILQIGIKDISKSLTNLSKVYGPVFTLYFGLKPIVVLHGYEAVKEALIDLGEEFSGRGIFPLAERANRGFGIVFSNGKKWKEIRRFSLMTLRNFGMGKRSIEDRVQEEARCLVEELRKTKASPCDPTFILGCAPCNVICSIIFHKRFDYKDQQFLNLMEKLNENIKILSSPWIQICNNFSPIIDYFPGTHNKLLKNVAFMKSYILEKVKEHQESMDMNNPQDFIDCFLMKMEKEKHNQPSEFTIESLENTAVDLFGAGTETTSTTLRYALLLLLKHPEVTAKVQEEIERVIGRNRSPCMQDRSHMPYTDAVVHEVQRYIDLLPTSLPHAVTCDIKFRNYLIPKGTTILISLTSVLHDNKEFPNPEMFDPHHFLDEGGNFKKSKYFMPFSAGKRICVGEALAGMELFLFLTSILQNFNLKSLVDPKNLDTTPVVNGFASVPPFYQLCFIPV
Description: (§1) Assay Development and Screening Technology Laboratory (ADST)
(§2) National Center for Advancing Translational Sciences (NCATS), Rockville, MD
(§3) National Institute of Health (NIH), Bethesda, Maryland
(§4) Dietary Supplements and Natural Products have minor oversight of their safety and efficacy. We assembled a collection of Dietary Supplements and Natural Products (DSNP) as well as Traditional Chinese Medicinal (TCM) Plant extracts, which were screened against an in vitro panel of assays, including a liver cytochrome p450 enzyme panel, CAR/PXR signaling pathways, and P-gp transporter assays, to assess their activity. This pipeline facilitated the interrogation of Natural Product-Drug Interaction (NaPDI) through prominent metabolizing pathways. In addition, we compared the activity profiles of the DSNP/TCM substances with those of an approved drug collection. Many of the approved drugs have well-annotated mechanisms of action (MOA) while the MOAs for most of the DSNP and TCM samples remain unknown. Based on the premise that compounds with similar activity profiles tend to share similar targets or MOA, we clustered the library activity profiles to identify overlap with the NCATS Pharmaceutical Collection to predict the MOAs of the DSNP/TCM substances. Overall, we highlight four significant bioactivity profiles (measured by p-values) as examples of this prediction. To assess broad cytotoxicity, we employed screening against a HepG2 cell line. In addition, transporter-mediated drug interactions are utilized in the characterization of DDIs using a P-glycoprotein (P-gp) assays. To profile potential P-gp activity, a differential cell viability was measured against two cell lines: a parental KB-3-1 human cervical adenocarcinoma cell line and the drug-resistant subline KB-8-5-11 that overexpresses P-gp.
(§5) To this end, we profiled both collections for potential CAR and/or PXR activity, employing a previously published 1536-well qHTS assay.
[1] […]
9; Read; Luminescence; ViewLux plate reader. […]

Compound | activity change, negative = inhibition | Potency
C=C(C)[C@H]1CC=C(C)C(=O)C1 | 11.9% [at 34.1 µM] | –
O=c1ccc2ccc(O)cc2o1 | – | 7.08 µM (active)
COc1ccc2ccc(=O)oc2c1 | 6.08% | –

target: Cytochrome P450 2C19 (Homo sapiens) (UniProt P33261); test: qHTS for inhibitors of CYP2C19 against the NCATS DSHEA and TCM libraries (AID 1919974); conditions: CYP2C19 enzyme inhibition, luminescence qHTS; series mostly up to 34.1 µM; activity change, negative = inhibition: at the top concentration;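 further: luminescence from luciferin released by CYP2C19 oxidation of a pro-luciferin substrate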; further: potency means the concentration at half of the fitted maximal effect; on activity change, negative = inhibition: on the % scale 0 is the no-effect control and ±100 the full control effect
Sequence (P33261 whole entry, looked up): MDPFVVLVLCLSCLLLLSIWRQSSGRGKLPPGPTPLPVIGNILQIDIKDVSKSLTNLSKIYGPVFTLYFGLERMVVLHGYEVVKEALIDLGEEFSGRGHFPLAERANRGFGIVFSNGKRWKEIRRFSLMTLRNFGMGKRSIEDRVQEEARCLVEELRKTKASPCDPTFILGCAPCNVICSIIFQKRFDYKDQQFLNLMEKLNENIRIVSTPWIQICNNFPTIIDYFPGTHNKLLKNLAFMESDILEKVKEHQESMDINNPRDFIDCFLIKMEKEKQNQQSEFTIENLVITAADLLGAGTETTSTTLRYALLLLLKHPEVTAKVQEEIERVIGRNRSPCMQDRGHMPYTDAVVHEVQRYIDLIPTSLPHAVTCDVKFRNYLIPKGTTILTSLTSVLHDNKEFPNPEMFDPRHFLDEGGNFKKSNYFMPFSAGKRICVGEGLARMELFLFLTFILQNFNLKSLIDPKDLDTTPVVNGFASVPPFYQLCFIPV
Procedure, shortened: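 Light output from converted D-luciferin reports remaining CYP activity. Compounds preincubate with enzyme and substrate for 15 min; NADPH regeneration (1x final) runs the reaction for 30-45 min.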

Compound | activity change, negative = inhibition | Potency
C=C(C)[C@H]1CC=C(C)C(=O)C1 | 16.2% | –
O=c1cc(-c2ccc(O)cc2)oc2cc(O[C@H]3OC(CO)C(O)C(O)C3O)cc(O)c12 (some centres undefined) | -39.5% | –
O=C(/C=C/c1ccc(O)c(O)c1)OC(Cc1ccc(O)c(O)c1)C(=O)O (centres undefined) | – | 3.55 µM (active)
C=C[C@](C)(O)CCC=C(C)C | – | 3.55 µM (active)
NC(Cc1c[nH]c2ccccc12)C(=O)O (centres undefined) | – | 3.16 µM (active)
COc1ccc2ccc(=O)oc2c1 | 3.43% [at 58.3 µM] | –

tested on: not listed separately; test: KB-3-1 P-gp reporter qHTS against the NCATS DSHEA and TCM libraries (AID 1919975); conditions: KB-3-1 parental cells, CellTiter-Glo luminescence viability, 72 h; series mostly up to 26.1 µM; activity change, negative = inhibition: at the top concentration; further: 0% is about no effect
Description: as §1, §2, §3, §4, §5
[1] Lee TD, et al. A High-Throughput Screen of a Library of Therapeutics Identifies Cytotoxic Substrates of P-glycoprotein. Mol Pharmacol. Nov 2019;96(5):629-640. doi:10.1124/mol.119.115964
PROTOCOL TABLE (as described by Inglese J, Shamu CE and Guy RK. 2007)
SEQUENCE No. (e.g., 1, 2, 3, etc.); PARAMETER (e.g., Cells, Incubation, Reagent, etc.); VALUE; DESCRIPTION.
1; Cells; 5 uL; KB-3-1 cells, white solid-bottom tissue treated Greiner plate.
2; Incubation; 4 hrs; 37C, 95% humidity, 5% CO2.
3; Compounds and control; 23 nL; Kalypsis pin tool (Wako USA) equipped with a 1536-well pin head to transfer to the assay plates.
4; Incubation; 72 hrs; 37C, 95% humidity, 5% CO2.
5; Reagent; 2.5 uL; CellTiter-Glo.
6; Centrifuge; 1000 RPM; 15 seconds.
7; Incubation; 30 min; room temperature.
8; Read; Luminescence; ViewLux plate reader.
NOTES (numbers refer to Sequence numbers above)
1. Cell line KB-3-1 and its colchicine-selected, P-gp-overexpressing subline KB-8-5-11 were maintained in DMEM (Thermofisher catalog #11965) with 10% FBS and 1% penicillin/streptomycin at 37C in 5% CO2. For the screen, assay medium was identical to culture medium. Briefly, 5 uL of cells at 1 x 10^5 cells/mL (500 cells/well) were dispensed into a 1536-well white solid-bottom tissue treated plate (Greiner Bio-One) using a Multidrop Combi dispenser.
2. Plates were incubated at 37C, 95% humidity, 5% CO2 for ~4 hours to allow for cell attachment.
3. Compounds and intraplate control (Bortezomib; final concentration range 228 pM - 7.5 uM) were transferred (16 nL) via pintool (Wako Automation), for a final concentration of 15.6 nM - 30.0 uM (most substances).
4. Plates were incubated for ~72 hours at 37C, 95% humidity, 5% CO2.
5. Plates were then dispensed with 2.5 uL of CellTiter-Glo.
6. The assay plates were centrifuged for 15 seconds at 1,000 RPM's.
7. The plates were incubated for 30-minute at room temperature.
8. Luminescence intensity was detected using a PerkinElmer ViewLux microplate reader.
[…]

Compound | activity change, negative = inhibition
C=C(C)[C@H]1CC=C(C)C(=O)C1 | -3.97%
O=c1cc(-c2ccc(O)cc2)oc2cc(O[C@H]3OC(CO)C(O)C(O)C3O)cc(O)c12 (some centres undefined) | 3.43%
COC(=O)C1=CO[C@@H](C)[C@H]2CN3CCc4c([nH]c5ccccc45)[C@@H]3C[C@H]12 | -18%
O=C(/C=C/c1ccc(O)c(O)c1)OC(Cc1ccc(O)c(O)c1)C(=O)O (centres undefined) | 2.54%
C=C[C@](C)(O)CCC=C(C)C | -3.55%
NC(Cc1c[nH]c2ccccc12)C(=O)O (centres undefined) | 3.41%
O=c1ccc2ccc(O)cc2o1 | -4.49%
COc1ccc2ccc(=O)oc2c1 | -8.1% [at 44.5 µM]

target: Cytochrome P450 1A2 (Homo sapiens) (UniProt P05177); test: qHTS for inhibitors of CYPIA2 against the NCATS DSHEA and TCM libraries (AID 1919976); conditions: recombinant CYP1A2 enzyme activity, luminescence; series mostly up to 37 µM; activity change, negative = inhibition: at the top concentration; further: potency means the concentration at half of the fitted maximal effect;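 on activity change, negative = inhibition: light from luciferin formed by CYP1A2 from a pro-luciferin substrate; on the % scale 0 is the no-effect control and ±100 the full control effect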
Sequence (P05177 whole entry, looked up): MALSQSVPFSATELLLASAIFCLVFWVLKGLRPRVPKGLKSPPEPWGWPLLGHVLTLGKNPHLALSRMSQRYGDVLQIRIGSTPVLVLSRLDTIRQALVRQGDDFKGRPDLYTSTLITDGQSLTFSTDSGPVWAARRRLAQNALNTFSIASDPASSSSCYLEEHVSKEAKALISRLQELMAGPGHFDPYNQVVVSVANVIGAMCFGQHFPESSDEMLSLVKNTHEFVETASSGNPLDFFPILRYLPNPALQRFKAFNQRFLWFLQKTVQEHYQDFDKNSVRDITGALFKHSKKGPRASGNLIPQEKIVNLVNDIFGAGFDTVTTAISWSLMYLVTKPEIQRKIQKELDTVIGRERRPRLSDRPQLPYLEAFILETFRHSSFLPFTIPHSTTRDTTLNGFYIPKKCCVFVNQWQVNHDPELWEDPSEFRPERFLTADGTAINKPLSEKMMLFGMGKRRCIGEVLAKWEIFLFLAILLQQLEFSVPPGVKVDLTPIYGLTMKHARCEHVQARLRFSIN
Procedure, shortened: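 In this quantitative HTS, inhibition of recombinant human CYP1A2 was measured as loss of luciferin-derived luminescence. Turnover ran 30-45 min at RT after NADPH regeneration solution was added.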

Compound | activity change, negative = inhibition [%] | Potency
C=C(C)[C@H]1CC=C(C)C(=O)C1 | 8.96 | –
O=c1cc(-c2ccc(O)cc2)oc2cc(O[C@H]3OC(CO)C(O)C(O)C3O)cc(O)c12 (some centres undefined) | -17.2 | –
COC(=O)C1=CO[C@@H](C)[C@H]2CN3CCc4c([nH]c5ccccc45)[C@@H]3C[C@H]12 | – | 3.55 µM (active)
C=C[C@](C)(O)CCC=C(C)C | – | 3.55 µM (active)
NC(Cc1c[nH]c2ccccc12)C(=O)O (centres undefined) | – | 3.55 µM (active)
O=c1ccc2ccc(O)cc2o1 | -27.6 | –
COc1ccc2ccc(=O)oc2c1 | – | 14.1 µM (active)

tested on: not listed separately; test: qHTS Counterscreen for compound interference against the NCATS DSHEA and TCM libraries (AID 1919978); conditions: firefly luciferase detection reagent interference, luminescence;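 further: compounds preincubated with 1 µM D-luciferin or buffer before detection reagent; % of control where 0% means no effect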
Procedure, shortened: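 Compounds, titrated from 19.5 nM to 39.8 uM final, were pinned onto 1 uM D-luciferin or plain 100 mM potassium phosphate. After 15 min at room temperature, luciferin detection reagent was added for 30 min before the luminescence read.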

Compound | max response [%]
C=C(C)[C@H]1CC=C(C)C(=O)C1 | 1.32
O=c1cc(-c2ccc(O)cc2)oc2cc(O[C@H]3OC(CO)C(O)C(O)C3O)cc(O)c12 (some centres undefined) | -0.179
